Laboratory results as given in PMC11006913.

What was measured:
Test in all cases: PBM; 200 nM protein, PBS
Conditions in all cases: dsDNA, one strand shown
[1] = molecular target: HESX1 (Homo sapiens, UniProt Q9UBX0 95-180, R165K)
[2] = molecular target: HESX1 (Homo sapiens, UniProt Q9UBX0 95-180)
[3] = molecular target: HESX1 (Homo sapiens, UniProt Q9UBX0 95-180, R109Q)
[4] = molecular target: HESX1 (Homo sapiens, UniProt Q9UBX0 95-180, P111T)
[5] = molecular target: HESX1 (Homo sapiens, UniProt Q9UBX0 95-180, F115L)
[6] = molecular target: ALX4 (Homo sapiens, UniProt Q9H161 200-286)
[7] = molecular target: ALX4 (Homo sapiens, UniProt Q9H161 200-286, Q225E)
[8] = molecular target: PRRX1 (Homo sapiens, UniProt P54821 80-166, F113S)
[9] = molecular target: MSX2 (Homo sapiens, UniProt P35548 130-214, R199I)
[10] = molecular target: ALX1 (Homo sapiens, UniProt Q15699 118-204, L144V)
[11] = molecular target: ALX1 (Homo sapiens, UniProt Q15699 118-204, L144R)
[12] = molecular target: PROP1 (Homo sapiens, UniProt O75360 56-141)
[13] = molecular target: PROP1 (Homo sapiens, UniProt O75360 56-141, R99H)
[14] = molecular target: ALX3 (Homo sapiens, UniProt O95076 139-225, L168Q)
[15] = molecular target: PROP1 (Homo sapiens, UniProt O75360 56-141, F88S)
[16] = molecular target: MSX2 (Homo sapiens, UniProt P35548 130-214, F161Y)
[17] = molecular target: ALX1 (Homo sapiens, UniProt Q15699 118-204)
[18] = molecular target: PRRX1 (Homo sapiens, UniProt P54821 80-166)
Chain of PRRX1 (Homo sapiens, UniProt P54821 80-166) (P54821 80-166): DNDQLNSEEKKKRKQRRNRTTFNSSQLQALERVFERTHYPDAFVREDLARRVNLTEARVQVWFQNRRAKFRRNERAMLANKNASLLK

Chain of HESX1 (Homo sapiens, UniProt Q9UBX0 95-180) (Q9UBX0 95-180): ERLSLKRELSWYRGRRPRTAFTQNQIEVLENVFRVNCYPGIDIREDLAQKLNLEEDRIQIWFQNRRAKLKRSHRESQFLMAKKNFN
Chain of HESX1 (Homo sapiens, UniProt Q9UBX0 95-180, P111T) (Q9UBX0 95-180 P111T): as the sequence (Q9UBX0 95-180) above, with P17T counted along it
Chain of ALX4 (Homo sapiens, UniProt Q9H161 200-286, Q225E) (Q9H161 200-286 Q225E): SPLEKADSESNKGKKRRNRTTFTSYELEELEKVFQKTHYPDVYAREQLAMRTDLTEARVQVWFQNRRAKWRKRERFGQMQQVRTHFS
Chain of ALX4 (Homo sapiens, UniProt Q9H161 200-286) (Q9H161 200-286): as the sequence (Q9H161 200-286 Q225E) above, with E26Q counted along it
Chain of HESX1 (Homo sapiens, UniProt Q9UBX0 95-180, R165K) (Q9UBX0 95-180 R165K): as the sequence (Q9UBX0 95-180) above, with R71K counted along it
Chain of HESX1 (Homo sapiens, UniProt Q9UBX0 95-180, F115L) (Q9UBX0 95-180 F115L): as the sequence (Q9UBX0 95-180) above, with F21L counted along it
Chain of HESX1 (Homo sapiens, UniProt Q9UBX0 95-180, R109Q) (Q9UBX0 95-180 R109Q): as the sequence (Q9UBX0 95-180) above, with R15Q counted along it
Chain of PROP1 (Homo sapiens, UniProt O75360 56-141, F88S) (O75360 56-141 F88S): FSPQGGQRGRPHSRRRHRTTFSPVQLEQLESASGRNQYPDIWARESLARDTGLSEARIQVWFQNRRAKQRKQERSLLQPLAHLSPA
Chain of MSX2 (Homo sapiens, UniProt P35548 130-214, F161Y) (P35548 130-214 F161Y): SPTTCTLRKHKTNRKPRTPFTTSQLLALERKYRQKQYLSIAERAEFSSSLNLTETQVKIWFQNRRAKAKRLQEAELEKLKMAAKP
Chain of PROP1 (Homo sapiens, UniProt O75360 56-141) (O75360 56-141): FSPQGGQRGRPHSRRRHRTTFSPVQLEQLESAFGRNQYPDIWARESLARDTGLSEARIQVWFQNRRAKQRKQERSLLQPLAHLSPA
Chain of PROP1 (Homo sapiens, UniProt O75360 56-141, R99H) (O75360 56-141 R99H): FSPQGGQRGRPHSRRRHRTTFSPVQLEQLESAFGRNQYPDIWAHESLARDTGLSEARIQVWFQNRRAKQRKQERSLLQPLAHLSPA
Chain of MSX2 (Homo sapiens, UniProt P35548 130-214, R199I) (P35548 130-214 R199I): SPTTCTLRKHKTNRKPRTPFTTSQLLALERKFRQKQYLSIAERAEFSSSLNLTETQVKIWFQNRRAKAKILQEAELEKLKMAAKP
Chain of ALX3 (O95076 139-225 L168Q): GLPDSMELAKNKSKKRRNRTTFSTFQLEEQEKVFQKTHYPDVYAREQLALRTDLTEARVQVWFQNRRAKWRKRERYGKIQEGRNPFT
Chain of PRRX1 (Homo sapiens, UniProt P54821 80-166, F113S) (P54821 80-166 F113S): as the sequence (P54821 80-166) above, with F34S counted along it
Chain of ALX1 (Homo sapiens, UniProt Q15699 118-204) (Q15699 118-204): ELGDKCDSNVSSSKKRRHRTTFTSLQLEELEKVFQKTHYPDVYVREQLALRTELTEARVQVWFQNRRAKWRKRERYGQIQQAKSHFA
Chain of ALX1 (Homo sapiens, UniProt Q15699 118-204, L144R) (Q15699 118-204 L144R): as the sequence (Q15699 118-204) above, with L27R counted along it
Chain of ALX1 (Homo sapiens, UniProt Q15699 118-204, L144V) (Q15699 118-204 L144V): as the sequence (Q15699 118-204) above, with L27V counted along it

Q: With CAGGCCGG as the sequence, how does the binding signal [1] read?
A: Its binding signal is 6.44 upbm affinity estimate (log intensity, higher = more binding, comparable within an allelic series).

Q: What about the binding signal [2] of the same sequence?
A: The binding signal was 6.33 upbm affinity estimate (log intensity, higher = more binding, comparable within an allelic series).

Q: And the binding signal [3]?
A: Its binding signal is 6.48 upbm affinity estimate (log intensity, higher = more binding, comparable within an allelic series).

Q: And the binding signal [4]?
A: Its binding signal is 6.33 upbm affinity estimate (log intensity, higher = more binding, comparable within an allelic series).

Q: What about the binding signal [5] of the same sequence?
A: Its binding signal is 6.4 upbm affinity estimate (log intensity, higher = more binding, comparable within an allelic series).

Q: AATTGAGT was tested. Which binding signal [1] did it give?
A: Its binding signal is 9.4 upbm affinity estimate (log intensity, higher = more binding, comparable within an allelic series).

Q: What about the binding signal [2] of the same sequence?
A: The binding signal was 9.59 upbm affinity estimate (log intensity, higher = more binding, comparable within an allelic series).

Q: How did the binding signal [1] turn out when GAGCAGCC was run?
A: The binding signal was 6.52 upbm affinity estimate (log intensity, higher = more binding, comparable within an allelic series).

Q: What about the binding signal [6] of the same sequence?
A: Its binding signal is 8.07 upbm affinity estimate (log intensity, higher = more binding, comparable within an allelic series).

Q: And the binding signal [7]?
A: The binding signal was 8.24 upbm affinity estimate (log intensity, higher = more binding, comparable within an allelic series).

Q: And the binding signal [2]?
A: The binding signal was 6.51 upbm affinity estimate (log intensity, higher = more binding, comparable within an allelic series).

Q: What about the binding signal [3] of the same sequence?
A: Its binding signal is 6.47 upbm affinity estimate (log intensity, higher = more binding, comparable within an allelic series).

Q: What about the binding signal [4] of the same sequence?
A: Its binding signal is 6.43 upbm affinity estimate (log intensity, higher = more binding, comparable within an allelic series).

Q: What about the binding signal [5] of the same sequence?
A: The binding signal was 6.53 upbm affinity estimate (log intensity, higher = more binding, comparable within an allelic series).

Q: What does the source list for TAGCTTAA?
A: binding signal [1]: 7.4 upbm affinity estimate (log intensity, higher = more binding, comparable within an allelic series); binding signal [2]: 7.51 upbm affinity estimate (log intensity, higher = more binding, comparable within an allelic series)

Q: What does the source list for GAGTCGCC?
A: binding signal [1]: 6.49 upbm affinity estimate (log intensity, higher = more binding, comparable within an allelic series); binding signal [6]: 8.18 upbm affinity estimate (log intensity, higher = more binding, comparable within an allelic series); binding signal [7]: 8.37 upbm affinity estimate (log intensity, higher = more binding, comparable within an allelic series); binding signal [2]: 6.48 upbm affinity estimate (log intensity, higher = more binding, comparable within an allelic series); binding signal [3]: 6.47 upbm affinity estimate (log intensity, higher = more binding, comparable within an allelic series); binding signal [4]: 6.56 upbm affinity estimate (log intensity, higher = more binding, comparable within an allelic series); binding signal [5]: 6.36 upbm affinity estimate (log intensity, higher = more binding, comparable within an allelic series)

Q: How did the binding signal [1] turn out when AATTATCT was run?
A: Its binding signal is 11.8 upbm affinity estimate (log intensity, higher = more binding, comparable within an allelic series).

Q: What about the binding signal [6] of the same sequence?
A: The binding signal was 13.6 upbm affinity estimate (log intensity, higher = more binding, comparable within an allelic series).

Q: And the binding signal [8]?
A: The binding signal was 11.2 upbm affinity estimate (log intensity, higher = more binding, comparable within an allelic series).

Q: What about the binding signal [7] of the same sequence?
A: Its binding signal is 12.7 upbm affinity estimate (log intensity, higher = more binding, comparable within an allelic series).

Q: And the binding signal [2]?
A: Its binding signal is 11.8 upbm affinity estimate (log intensity, higher = more binding, comparable within an allelic series).

Q: And the binding signal [9]?
A: The binding signal was 12.3 upbm affinity estimate (log intensity, higher = more binding, comparable within an allelic series).

Q: And the binding signal [10]?
A: The binding signal was 11.6 upbm affinity estimate (log intensity, higher = more binding, comparable within an allelic series).

Q: And the binding signal [11]?
A: The binding signal was 11.3 upbm affinity estimate (log intensity, higher = more binding, comparable within an allelic series).

Q: And the binding signal [12]?
A: The binding signal was 11.1 upbm affinity estimate (log intensity, higher = more binding, comparable within an allelic series).

Q: What about the binding signal [3] of the same sequence?
A: Its binding signal is 8.47 upbm affinity estimate (log intensity, higher = more binding, comparable within an allelic series).

Q: What about the binding signal [13] of the same sequence?
A: The binding signal was 10.8 upbm affinity estimate (log intensity, higher = more binding, comparable within an allelic series).

Q: What about the binding signal [14] of the same sequence?
A: The binding signal was 10.3 upbm affinity estimate (log intensity, higher = more binding, comparable within an allelic series).

Q: What about the binding signal [4] of the same sequence?
A: The binding signal was 10.2 upbm affinity estimate (log intensity, higher = more binding, comparable within an allelic series).

Q: And the binding signal [15]?
A: The binding signal was 7.79 upbm affinity estimate (log intensity, higher = more binding, comparable within an allelic series).

Q: And the binding signal [16]?
A: The binding signal was 13 upbm affinity estimate (log intensity, higher = more binding, comparable within an allelic series).

Q: What about the binding signal [5] of the same sequence?
A: Its binding signal is 7.77 upbm affinity estimate (log intensity, higher = more binding, comparable within an allelic series).

Q: And the binding signal [17]?
A: The binding signal was 12.1 upbm affinity estimate (log intensity, higher = more binding, comparable within an allelic series).

Q: And the binding signal [18]?
A: The binding signal was 13.2 upbm affinity estimate (log intensity, higher = more binding, comparable within an allelic series).

Q: CCGCCGAG was tested. Which binding signal [1] did it give?
A: The binding signal was 6.43 upbm affinity estimate (log intensity, higher = more binding, comparable within an allelic series).

Q: What about the binding signal [2] of the same sequence?
A: Its binding signal is 6.32 upbm affinity estimate (log intensity, higher = more binding, comparable within an allelic series).

Q: What about the binding signal [3] of the same sequence?
A: The binding signal was 6.49 upbm affinity estimate (log intensity, higher = more binding, comparable within an allelic series).

Q: And the binding signal [4]?
A: The binding signal was 6.43 upbm affinity estimate (log intensity, higher = more binding, comparable within an allelic series).

Q: And the binding signal [5]?
A: The binding signal was 6.38 upbm affinity estimate (log intensity, higher = more binding, comparable within an allelic series).

Q: Which binding signal [1] does the source give for ATTAAGGA here?
A: Its binding signal is 8.58 upbm affinity estimate (log intensity, higher = more binding, comparable within an allelic series).

Q: What about the binding signal [2] of the same sequence?
A: Its binding signal is 9.12 upbm affinity estimate (log intensity, higher = more binding, comparable within an allelic series).

Q: How did the binding signal [1] turn out when GAACCCCC was run?
A: Its binding signal is 6.29 upbm affinity estimate (log intensity, higher = more binding, comparable within an allelic series).

Q: What about the binding signal [2] of the same sequence?
A: Its binding signal is 6.26 upbm affinity estimate (log intensity, higher = more binding, comparable within an allelic series).

Q: What about the binding signal [9] of the same sequence?
A: The binding signal was 9.43 upbm affinity estimate (log intensity, higher = more binding, comparable within an allelic series).

Q: What about the binding signal [3] of the same sequence?
A: Its binding signal is 6.37 upbm affinity estimate (log intensity, higher = more binding, comparable within an allelic series).

Q: What about the binding signal [4] of the same sequence?
A: The binding signal was 6.38 upbm affinity estimate (log intensity, higher = more binding, comparable within an allelic series).

Q: And the binding signal [16]?
A: The binding signal was 9.53 upbm affinity estimate (log intensity, higher = more binding, comparable within an allelic series).

Q: And the binding signal [5]?
A: The binding signal was 6.35 upbm affinity estimate (log intensity, higher = more binding, comparable within an allelic series).

Q: Which binding signal [1] does the source give for CAGTGCCG here?
A: The binding signal was 6.35 upbm affinity estimate (log intensity, higher = more binding, comparable within an allelic series).

Q: And the binding signal [2]?
A: The binding signal was 6.41 upbm affinity estimate (log intensity, higher = more binding, comparable within an allelic series).

Q: What about the binding signal [3] of the same sequence?
A: Its binding signal is 6.49 upbm affinity estimate (log intensity, higher = more binding, comparable within an allelic series).

Q: What about the binding signal [4] of the same sequence?
A: Its binding signal is 6.42 upbm affinity estimate (log intensity, higher = more binding, comparable within an allelic series).

Q: And the binding signal [5]?
A: The binding signal was 6.53 upbm affinity estimate (log intensity, higher = more binding, comparable within an allelic series).

Q: Which results are given for CAGTGTCG?
A: binding signal [1]: 6.55 upbm affinity estimate (log intensity, higher = more binding, comparable within an allelic series); binding signal [2]: 6.52 upbm affinity estimate (log intensity, higher = more binding, comparable within an allelic series); binding signal [3]: 6.61 upbm affinity estimate (log intensity, higher = more binding, comparable within an allelic series); binding signal [4]: 6.51 upbm affinity estimate (log intensity, higher = more binding, comparable within an allelic series); binding signal [5]: 6.58 upbm affinity estimate (log intensity, higher = more binding, comparable within an allelic series)

Q: Which binding signal [1] does the source give for CCGGCCGA here?
A: The binding signal was 6.49 upbm affinity estimate (log intensity, higher = more binding, comparable within an allelic series).

Q: And the binding signal [2]?
A: Its binding signal is 6.45 upbm affinity estimate (log intensity, higher = more binding, comparable within an allelic series).

Q: What about the binding signal [12] of the same sequence?
A: Its binding signal is 6.73 upbm affinity estimate (log intensity, higher = more binding, comparable within an allelic series).

Q: What about the binding signal [3] of the same sequence?
A: The binding signal was 6.51 upbm affinity estimate (log intensity, higher = more binding, comparable within an allelic series).

Q: And the binding signal [13]?
A: The binding signal was 6.72 upbm affinity estimate (log intensity, higher = more binding, comparable within an allelic series).

Q: What about the binding signal [4] of the same sequence?
A: The binding signal was 6.49 upbm affinity estimate (log intensity, higher = more binding, comparable within an allelic series).

Q: And the binding signal [15]?
A: The binding signal was 6.59 upbm affinity estimate (log intensity, higher = more binding, comparable within an allelic series).

Q: What about the binding signal [5] of the same sequence?
A: The binding signal was 6.54 upbm affinity estimate (log intensity, higher = more binding, comparable within an allelic series).
